# Test results reported in PubChem BioAssay (EPA / NIEHS).
# Inconclusive results are not listed. Activity calls are given as the source filed them. How the source made its calls: active means hit-call score of the fitted dose curve at least 0.9, where 1 is the maximum; inconclusive means response in the unintended direction; inactive means score below 0.9.
# Legend:
# [1] = target: rat Adenylate Cyclase, Forskolin Stimulated, Adcy5 (gene 64532) (UniProt Q04400); test: NVS_ENZ_rACFSKBinding: NovaScreen (NVS) Enzymatic Assay for rat Adenylate Cyclase, Forskolin Stimulated (AID 2283232)
# How it was run: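 Rat forebrain membrane preparation, cell-free, read 1 h after dosing by filter-based scintillation counting. Primary screen in duplicate at 25 uM; actives (e.g. ≥30% inhibition) rerun in concentration-response up to 50 uM; fit versus DMSO.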
# [2] = target: human Tyrosine Protein Kinase Receptor Tie-2 (Tie2), TEK (gene 7010) (UniProt Q02763); test: NVS_ENZ_hTie2: NovaScreen (NVS) Enzymatic Assay for human Tyrosine Protein Kinase Receptor Tie-2 (Tie2) (AID 2283225)
# How it was run: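 Recombinant human Tie2 kinase activity was read cell-free by fluorescence with electrophoretic mobility shift, 1 hour after dosing. The screen used 25 uM in duplicate, then concentration-response up to 50 uM. Signal loss was scored against DMSO.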
# [3] = target: rat Acetylcholinesterase (AChE), Ache (gene 83817) (UniProt P37136); test: NVS_ENZ_rAChE: NovaScreen (NVS) Enzymatic Assay for rat Acetylcholinesterase (AChE) (AID 2283233)
# Chain of rat Acetylcholinesterase (AChE), Ache (gene 83817) (P37136 whole entry, looked up): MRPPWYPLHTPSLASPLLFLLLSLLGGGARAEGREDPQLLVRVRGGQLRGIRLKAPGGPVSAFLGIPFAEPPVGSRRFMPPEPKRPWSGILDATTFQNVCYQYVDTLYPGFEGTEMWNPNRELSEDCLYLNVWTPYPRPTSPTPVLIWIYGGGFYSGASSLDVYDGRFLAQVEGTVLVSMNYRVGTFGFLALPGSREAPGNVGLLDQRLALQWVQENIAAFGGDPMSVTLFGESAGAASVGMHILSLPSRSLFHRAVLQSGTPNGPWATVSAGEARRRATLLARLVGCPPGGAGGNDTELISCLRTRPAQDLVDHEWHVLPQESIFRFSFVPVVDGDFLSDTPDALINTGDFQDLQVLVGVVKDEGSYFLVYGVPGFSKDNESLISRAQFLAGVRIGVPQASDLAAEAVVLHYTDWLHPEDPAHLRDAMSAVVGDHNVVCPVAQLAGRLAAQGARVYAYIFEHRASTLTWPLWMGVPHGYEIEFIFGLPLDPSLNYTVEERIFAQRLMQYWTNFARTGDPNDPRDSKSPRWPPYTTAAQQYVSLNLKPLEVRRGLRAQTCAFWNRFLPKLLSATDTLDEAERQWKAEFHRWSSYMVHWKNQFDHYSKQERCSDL
# How it was run: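 Rat brain membrane acetylcholinesterase activity measured colorimetrically 0.33 h after compound addition, loss of signal relative to DMSO. Primary screen in duplicate at 25 uM; actives re-run as concentration-response with 50 uM top concentration.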
# [4] = system: rat Monoamine Oxidase, MAO-A, Central (MAOAC), gene 29253; test: NVS_ENZ_rMAOAC: NovaScreen (NVS) Enzymatic Assay for rat Monoamine Oxidase, MAO-A, Central (MAOAC) (AID 2283243);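 further: potency refers to inhibition seen as signal drop below DMSO baseline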
# How it was run: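 Steps: rat brain protein extract dosed with test chemical (25 uM, duplicate, primary); incubated 1.5 h; radiolabelled product separated from substrate and counted. Signal loss versus DMSO scored as inhibition.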
# [5] = system: guinea pig Leukotriene B4 Receptor (LTB4), gene 100379538; test: NVS_GPCR_gLTB4: NovaScreen (NVS) G Protein-Coupled Receptor Assay for guinea pig Leukotriene B4 Receptor (LTB4) (AID 2283247)
# How it was run: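 Radioligand displacement on guinea pig spleen membranes, filter-based scintillation counting 2 h after dosing. Primary duplicate single point at 25 uM; hits over threshold (e.g. 30% inhibition) run in concentration-response up to 50 uM, DMSO baseline.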
# [6] = target: rat Constitutive Nitric Oxide Synthase (CNOS), Nos1 (gene 24598) (UniProt P29476); test: NVS_ENZ_rCNOS: NovaScreen (NVS) Enzymatic Assay for rat Constitutive Nitric Oxide Synthase (CNOS) (AID 2283236)
# Chain of rat Constitutive Nitric Oxide Synthase (CNOS), Nos1 (gene 24598) (P29476 whole entry, looked up): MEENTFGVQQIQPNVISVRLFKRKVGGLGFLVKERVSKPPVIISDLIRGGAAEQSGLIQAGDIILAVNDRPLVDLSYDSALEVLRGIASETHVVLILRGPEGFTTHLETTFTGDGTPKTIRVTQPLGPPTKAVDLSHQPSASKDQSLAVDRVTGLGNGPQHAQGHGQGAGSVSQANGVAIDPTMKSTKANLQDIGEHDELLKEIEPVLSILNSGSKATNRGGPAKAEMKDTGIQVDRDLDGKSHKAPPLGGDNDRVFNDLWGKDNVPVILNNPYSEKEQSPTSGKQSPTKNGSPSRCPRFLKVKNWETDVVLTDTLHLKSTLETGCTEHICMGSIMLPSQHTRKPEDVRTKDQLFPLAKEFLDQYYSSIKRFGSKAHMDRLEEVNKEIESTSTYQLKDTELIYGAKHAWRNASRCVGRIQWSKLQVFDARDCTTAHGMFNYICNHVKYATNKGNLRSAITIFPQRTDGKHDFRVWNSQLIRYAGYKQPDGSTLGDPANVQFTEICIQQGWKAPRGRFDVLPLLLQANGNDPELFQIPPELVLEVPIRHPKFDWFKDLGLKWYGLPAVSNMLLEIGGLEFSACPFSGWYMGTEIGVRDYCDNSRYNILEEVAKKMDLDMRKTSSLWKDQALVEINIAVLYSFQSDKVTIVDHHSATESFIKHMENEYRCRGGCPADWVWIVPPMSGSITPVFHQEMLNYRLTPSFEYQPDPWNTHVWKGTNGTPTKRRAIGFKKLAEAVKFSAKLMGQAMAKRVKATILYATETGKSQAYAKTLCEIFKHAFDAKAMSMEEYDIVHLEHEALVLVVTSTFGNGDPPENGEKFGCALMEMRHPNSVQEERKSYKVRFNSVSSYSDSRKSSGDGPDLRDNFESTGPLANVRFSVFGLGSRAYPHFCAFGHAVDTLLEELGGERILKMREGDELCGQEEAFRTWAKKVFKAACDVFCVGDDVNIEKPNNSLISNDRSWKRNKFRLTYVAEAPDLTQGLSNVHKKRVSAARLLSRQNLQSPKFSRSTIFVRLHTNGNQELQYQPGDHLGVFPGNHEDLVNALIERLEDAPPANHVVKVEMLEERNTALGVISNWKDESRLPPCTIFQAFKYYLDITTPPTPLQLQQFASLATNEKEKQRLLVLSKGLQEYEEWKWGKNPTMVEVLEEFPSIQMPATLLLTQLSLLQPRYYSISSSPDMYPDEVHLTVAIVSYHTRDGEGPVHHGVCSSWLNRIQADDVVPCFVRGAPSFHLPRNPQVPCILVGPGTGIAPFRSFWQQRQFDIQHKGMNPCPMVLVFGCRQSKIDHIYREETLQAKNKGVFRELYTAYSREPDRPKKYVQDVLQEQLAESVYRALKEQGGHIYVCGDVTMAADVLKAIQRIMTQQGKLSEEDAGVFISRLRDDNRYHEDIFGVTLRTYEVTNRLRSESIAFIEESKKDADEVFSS
# How it was run: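 Enzyme activity in rat brain membrane preparation, read 1 h after dosing by filter-based radiometric scintillation counting. Primary screen in duplicate at 25 uM; actives (e.g., ≥30% inhibition) then run in concentration-response up to 50 uM.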
# [7] = target: rat Monoamine Oxidase, MAO-B, Peripheral (MAOBP), Maob (gene 25750) (UniProt P19643); test: NVS_ENZ_rMAOBP: NovaScreen (NVS) Enzymatic Assay for rat Monoamine Oxidase, MAO-B, Peripheral (MAOBP) (AID 2283242)
# Chain of rat Monoamine Oxidase, MAO-B, Peripheral (MAOBP), Maob (gene 25750) (P19643 whole entry, looked up): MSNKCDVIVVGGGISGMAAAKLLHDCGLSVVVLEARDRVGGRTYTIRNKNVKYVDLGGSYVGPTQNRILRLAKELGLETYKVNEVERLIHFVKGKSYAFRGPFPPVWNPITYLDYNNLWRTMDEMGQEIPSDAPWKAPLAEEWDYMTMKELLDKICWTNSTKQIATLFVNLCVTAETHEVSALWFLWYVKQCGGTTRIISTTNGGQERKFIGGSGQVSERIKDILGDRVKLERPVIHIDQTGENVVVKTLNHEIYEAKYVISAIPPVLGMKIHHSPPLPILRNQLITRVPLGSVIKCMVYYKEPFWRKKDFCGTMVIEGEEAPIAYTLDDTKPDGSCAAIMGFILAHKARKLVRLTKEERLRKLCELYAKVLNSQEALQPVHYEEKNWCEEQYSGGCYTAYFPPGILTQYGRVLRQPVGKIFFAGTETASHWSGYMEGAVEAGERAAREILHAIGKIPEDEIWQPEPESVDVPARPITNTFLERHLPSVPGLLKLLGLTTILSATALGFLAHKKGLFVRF
# [8] = target: sheep Cyclooxygenase-1 (Cox1), PTGS1 (gene 443551) (UniProt P05979); test: NVS_ENZ_oCOX1: NovaScreen (NVS) Enzymatic Assay for sheep Cyclooxygenase-1 (Cox1) (AID 2283239);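 further: actives reduce cyclooxygenase activity so potencies are for inhibitors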
# Chain of sheep Cyclooxygenase-1 (Cox1), PTGS1 (gene 443551) (P05979 whole entry, looked up): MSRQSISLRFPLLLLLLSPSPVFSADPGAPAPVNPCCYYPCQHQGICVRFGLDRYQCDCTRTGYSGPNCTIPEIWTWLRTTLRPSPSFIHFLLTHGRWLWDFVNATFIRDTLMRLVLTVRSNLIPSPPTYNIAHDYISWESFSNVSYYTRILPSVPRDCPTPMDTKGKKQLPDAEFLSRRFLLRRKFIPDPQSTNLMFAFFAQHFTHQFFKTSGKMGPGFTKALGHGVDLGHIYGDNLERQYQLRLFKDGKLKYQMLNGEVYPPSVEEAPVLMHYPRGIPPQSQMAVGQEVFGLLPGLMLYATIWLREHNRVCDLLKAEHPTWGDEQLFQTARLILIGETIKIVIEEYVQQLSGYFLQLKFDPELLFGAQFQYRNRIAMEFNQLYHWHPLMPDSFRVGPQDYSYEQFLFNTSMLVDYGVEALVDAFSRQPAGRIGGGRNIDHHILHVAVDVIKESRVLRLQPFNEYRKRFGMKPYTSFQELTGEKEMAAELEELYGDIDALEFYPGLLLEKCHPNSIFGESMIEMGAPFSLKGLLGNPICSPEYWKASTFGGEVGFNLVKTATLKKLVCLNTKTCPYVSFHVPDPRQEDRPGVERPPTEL
# How it was run: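 Cell-free colorimetric assay of enzyme activity in a native extract of ovine seminal vesicles. Absorbance was read 0.66 hour after compound addition. Loss of signal relative to the DMSO negative control was scored, with actives from the 25 uM duplicate primary screen retested in concentration series.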
# [9] = target: rat Monoamine Oxidase, MAO-B, Central (MAOBC), Maob (gene 25750) (UniProt P19643); test: NVS_ENZ_rMAOBC: NovaScreen (NVS) Enzymatic Assay for rat Monoamine Oxidase, MAO-B, Central (MAOBC) (AID 2283238)
# Chain of rat Monoamine Oxidase, MAO-B, Central (MAOBC), Maob (gene 25750) (P19643 whole entry, looked up): as the sequence (P19643 whole entry, looked up) above
# How it was run: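 MAO-B activity in rat brain tissue preparation, cell-free, measured radiometrically by scintillation counting 1.17 h after dosing. Screened in duplicate at 25 uM; actives then in concentration-response up to 50 uM. Loss of signal versus DMSO scored.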
# [10] = target: Adenosine receptor A1 (Bos taurus) (UniProt P28190); test: NVS_GPCR_bAdoR_NonSelective: NovaScreen (NVS) G Protein-Coupled Receptor Assay for bovine Adenosine Receptor (AdoR), Non-selective Binding (AID 2283244)
# Chain of Adenosine receptor A1 (Bos taurus) (P28190 whole entry, looked up): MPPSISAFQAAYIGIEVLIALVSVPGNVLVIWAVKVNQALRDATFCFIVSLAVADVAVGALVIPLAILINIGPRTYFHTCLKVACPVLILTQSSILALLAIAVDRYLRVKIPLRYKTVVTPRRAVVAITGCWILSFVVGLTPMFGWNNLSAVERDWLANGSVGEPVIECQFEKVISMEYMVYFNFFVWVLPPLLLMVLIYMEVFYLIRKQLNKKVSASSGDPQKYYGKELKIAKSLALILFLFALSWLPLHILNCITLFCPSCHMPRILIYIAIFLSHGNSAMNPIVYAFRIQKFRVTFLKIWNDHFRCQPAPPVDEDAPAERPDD
# How it was run: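 Bovine striatal membranes, radioligand displacement binding, 1 h after dosing, filter-based scintillation counting. Screened in duplicate at 25 uM, then concentration-response up to 50 uM; loss of specific binding relative to DMSO.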
# [11] = system: bovine Histamine 1 Receptor (H1), gene 281231; test: NVS_GPCR_bH1: NovaScreen (NVS) G Protein-Coupled Receptor Assay for bovine Histamine 1 Receptor (H1) (AID 2283246)
# How it was run: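 Radioligand displacement on bovine cerebellar membranes, 1 h after dosing, filter-based scintillation read-out; loss of signal vs DMSO. Duplicate single-concentration screen at 25 uM, then concentration-response up to 50 uM for hits.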
# [12] = target: rat Catechol-O-Methyl Transferase (COMT), Comt (gene 24267) (UniProt P22734); test: NVS_ENZ_rCOMT: NovaScreen (NVS) Enzymatic Assay for rat Catechol-O-Methyl Transferase (COMT) (AID 2283235)
# Chain of rat Catechol-O-Methyl Transferase (COMT), Comt (gene 24267) (P22734 whole entry, looked up): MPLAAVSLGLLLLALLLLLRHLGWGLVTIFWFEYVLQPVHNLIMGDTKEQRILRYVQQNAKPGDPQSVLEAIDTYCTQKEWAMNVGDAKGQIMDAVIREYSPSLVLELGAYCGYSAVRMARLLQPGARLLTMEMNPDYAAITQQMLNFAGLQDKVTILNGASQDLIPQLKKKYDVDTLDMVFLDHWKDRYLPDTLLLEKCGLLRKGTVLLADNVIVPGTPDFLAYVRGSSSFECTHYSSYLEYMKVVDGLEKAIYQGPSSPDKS
# How it was run: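 Cell-free enzyme activity with protein extracted from rat dorsal striatum, measured by HPLC with absorbance detection. Compounds screened at 25 uM in duplicate; actives then run in concentration-response up to 50 uM, loss of signal versus DMSO.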
# [13] = target: bovine Dopamine Receptor (DR), Non-selective Binding, DRD1 (gene 281125) (UniProt Q95136); test: NVS_GPCR_bDR_NonSelective: NovaScreen (NVS) G Protein-Coupled Receptor Assay for bovine Dopamine Receptor (DR), Non-selective Binding (AID 2283241)
# Chain of bovine Dopamine Receptor (DR), Non-selective Binding, DRD1 (gene 281125) (Q95136 whole entry, looked up): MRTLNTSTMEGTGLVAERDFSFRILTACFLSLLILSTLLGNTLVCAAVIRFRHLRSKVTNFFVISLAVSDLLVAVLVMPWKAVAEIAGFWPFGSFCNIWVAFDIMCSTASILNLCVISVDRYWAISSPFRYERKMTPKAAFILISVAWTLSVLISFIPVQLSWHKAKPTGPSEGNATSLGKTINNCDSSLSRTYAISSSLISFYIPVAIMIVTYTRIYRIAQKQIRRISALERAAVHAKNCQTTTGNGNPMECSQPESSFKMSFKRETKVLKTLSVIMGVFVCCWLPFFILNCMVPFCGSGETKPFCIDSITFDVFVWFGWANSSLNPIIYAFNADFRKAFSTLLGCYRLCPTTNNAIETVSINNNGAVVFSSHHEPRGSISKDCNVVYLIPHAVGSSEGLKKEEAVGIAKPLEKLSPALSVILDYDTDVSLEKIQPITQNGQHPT
# How it was run: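 Bovine striatal membranes; radioligand displacement read by filtration and scintillation counting 1 h after dosing, loss of signal vs DMSO. Screened in duplicate at 25 uM, then concentration-response for hits.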
# [14] = system: rat Monoamine Oxidase, MAO-A, Peripheral (MAOAP), gene 29253; test: NVS_ENZ_rMAOAP: NovaScreen (NVS) Enzymatic Assay for rat Monoamine Oxidase, MAO-A, Peripheral (MAOAP) (AID 2283237)
# How it was run: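 Rat liver mitochondrial membranes served as the MAO-A source, with enzyme activity measured by radiometric scintillation counting 1.17 hours after dosing. Loss of signal was fitted against DMSO; primary screen used 25 uM in duplicate, follow-up used concentration series.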
# [15] = NVS_GPCR_bNPY_NonSelective: NovaScreen (NVS) G Protein-Coupled Receptor Assay for bovine Neuropeptide Y (NPY) Receptor, Non-selective Binding (AID 2283245)
# How it was run: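 Bovine hippocampal membranes incubated 1 hour with radioligand and test chemical. Bound ligand measured by filter-based scintillation counting. Single-concentration screen at 25 uM in duplicate, then concentration-response up to 50 uM.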
smiles,measurement,setting,value
CO/N=C(/C1=NOCCO1)c1ccccc1Oc1ncnc(Oc2ccccc2Cl)c1F,outcome,[1],inactive
Nc1c(Cl)c(Cl)nc(C(=O)O)c1Cl,outcome,[2],inactive
same,outcome,[3],inactive
COP(=S)(OC)Oc1ccc([N+](=O)[O-])c(C)c1,outcome,[4],inactive
C=C(C)CN(CC)c1c([N+](=O)[O-])cc(C(F)(F)F)cc1[N+](=O)[O-],outcome,[5],inactive
CCN(CC)c1nc(C)cc(OP(=S)(OC)OC)n1,outcome,[6],inactive
same,outcome,[5],inactive
O=C(Nc1ccccc1-c1ccc(Cl)cc1)c1cccnc1Cl,outcome,[7],inactive
CNC(=O)N(C)c1nnc(C(C)(C)C)s1,outcome,[8],inactive
N#Cc1c(Cl)cccc1Cl,AC50,[9],25 µM (active)
same,outcome,[4],inactive
CCC(C)n1c(=O)[nH]c(C)c(Br)c1=O (stereo not given),outcome,[10],inactive
same,outcome,[11],inactive
O=P(O)(O)CCCl,outcome,[12],inactive
CC(C)=CC1C(C(=O)OCc2coc(Cc3ccccc3)c2)C1(C)C (stereo not given),outcome,[13],inactive
same,AC50,[5],6.5 µM (active)
COc1cc(OC)nc(NC(=O)NS(=O)(=O)c2ncccc2OCC(F)(F)F)n1,outcome,[14],inactive
COC(=O)c1c(C(F)F)nc(C(F)(F)F)c(C2=NCCS2)c1CC(C)C,outcome,[6],inactive
same,outcome,[14],inactive
N#Cc1c[nH]cc1-c1cccc2c1OC(F)(F)O2,outcome,[9],inactive
same,outcome,[4],inactive
same,outcome,[15],inactive
CCOP(=S)(OCC)Oc1nc(Cl)n(C(C)C)n1,outcome,[15],inactive
COCC(C)N(C(=O)CCl)c1c(C)csc1C (stereo not given),outcome,[8],inactive
Cc1nc(N(C)C)nc(OC(=O)N(C)C)c1C,AC50,[12],0.991 µM (active)
same,AC50,[14],10.4 µM (active)
same,AC50,[4],12.8 µM (active)
CC1(C)CCC(=Cc2ccc(Cl)cc2)C1(O)Cn1cncn1 (stereo not given),outcome,[9],inactive
COc1ccc(-c2ccccc2)cc1NNC(=O)OC(C)C,outcome,[6],inactive
same,AC50,[14],0.31 µM (active)
same,AC50,[9],0.0452 µM (active)
same,AC50,[7],0.139 µM (active)
same,AC50,[4],0.599 µM (active)
CN=C=S,outcome,[6],inactive
same,outcome,[7],inactive
Cc1cc(C)nc(Nc2ccccc2)n1,outcome,[4],inactive
CC(C)NC(=O)N1CC(=O)N(c2cc(Cl)cc(Cl)c2)C1=O,AC50,[6],25 µM (active)
same,outcome,[13],inactive
Nc1c(Cl)c(F)nc(OCC(=O)O)c1Cl,AC50,[4],46.8 µM (active)
CCCCC(C#N)(Cn1cncn1)c1ccc(Cl)cc1 (stereo not given),outcome,[14],inactive
